From PubChem BioAssay
The sample as a whole holds a higher share of hits than the screen did.
NOMO-1 viab = NOMO-1 AML cell viability reduction, primary screen, STK33 inhibitor project, CellTiter-Glo luminescence | NOMO-1 AML viability, 72 h | inhibition, % (test concentration not listed) | hit rate 7.5% among 37,000 | AID 2330, 2010; in the data active = inhibition above about 80%
STK33 inh = STK33 kinase inhibitors, primary screen, biochemical, luminescence, ADP-Glo, MBP substrate; Serine/threonine-protein kinase 33 (Homo sapiens), Q9BYT3; inhibition, % at 12.5 µM; hit rate 0.44% among 27,000; AID 2322, 2010; in the data active = inhibition above about 20%
Target sequence (Q9BYT3 whole entry, looked up): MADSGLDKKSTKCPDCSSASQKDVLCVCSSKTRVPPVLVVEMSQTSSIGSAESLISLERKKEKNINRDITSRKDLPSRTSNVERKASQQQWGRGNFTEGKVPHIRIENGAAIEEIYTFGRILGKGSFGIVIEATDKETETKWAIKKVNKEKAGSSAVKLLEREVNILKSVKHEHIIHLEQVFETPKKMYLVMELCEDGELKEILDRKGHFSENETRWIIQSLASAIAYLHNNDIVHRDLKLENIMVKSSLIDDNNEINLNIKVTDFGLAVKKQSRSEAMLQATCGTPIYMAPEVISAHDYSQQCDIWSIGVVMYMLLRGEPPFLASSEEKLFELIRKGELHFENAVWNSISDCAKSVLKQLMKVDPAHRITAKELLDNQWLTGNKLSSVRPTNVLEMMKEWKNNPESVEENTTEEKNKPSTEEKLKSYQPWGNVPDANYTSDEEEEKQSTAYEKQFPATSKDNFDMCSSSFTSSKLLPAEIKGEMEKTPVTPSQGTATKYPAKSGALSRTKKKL
PD-1 reversal = activators reversing PD-1 mediated T-cell inhibition, primary screen, luminescence, primary human CD4 T cells, PD-L1 beads; activation, % (no concentration beside the values); CellTiter-Glo 96 h; 29,000 tested, under 10 active; AID 2316, 2010; call rule not given here
Each line names hits and unclear results; the compound was inactive in the other large screens; ! = a repeat was not active.

Cc1oc2c(c1C(=O)NCCCn1ccnc1)C(=O)c1ccccc1C2=O	NOMO-1 viab 141.3 (no result: STK33 inh)
Cc1ccc(CN2C(=O)C(O)(CC(=O)c3cccc(N)c3)c3cc(Cl)ccc32)cc1 (stereo unspecified)	NOMO-1 viab 133
COC(=O)Nc1sc(C)c(C)c1C(=O)NCc1cccnc1	none (no result: PD-1 reversal)
C=C[C@@]1(C)CCC2=C(C1)C(=O)CC1[C@](C)(C(=O)O)CCC[C@]21C (stereo partly specified)	none
C[C@@H]1CN([C@@H](C)CO)C(=O)c2cc(NS(=O)(=O)c3ccccc3)ccc2O[C@@H]1CN(C)Cc1ccc(Oc2ccccc2)cc1	NOMO-1 viab 118 (no result: STK33 inh)
COc1ccc(N=C(CCCN2C(=O)c3ccccc3C2=O)C2=C(O)CC(C)(C)CC2=O)cc1	none (no result: STK33 inh)
C[C@H]1CN([C@@H](C)CO)C(=O)c2cccc(NC(=O)Nc3cccc4ccccc34)c2O[C@H]1CN(C)Cc1ccc(C(=O)Nc2ccccc2N)cc1	NOMO-1 viab 128 (no result: STK33 inh)
Cc1cc(C)nc(NC(=O)NC(=O)COc2ccc(Cl)cc2Cl)n1	none (no result: NOMO-1 viab, PD-1 reversal)
CC(=O)c1cccc(NC(=O)CN(C2CCCCC2)S(=O)(=O)c2c(C)cc(C)cc2C)c1	none
C[C@@H]1CN([C@H](C)CO)C(=O)Cc2cc(NC(=O)CCC(F)(F)F)ccc2O[C@@H]1CN(C)Cc1ccc(Cl)c(Cl)c1	NOMO-1 viab 116
C[C@H]1CN([C@@H](C)CO)C(=O)Cc2cc(N(C)C)ccc2O[C@H]1CN(C)Cc1ccccc1	none
Cc1noc(C)c1S(=O)(=O)Nc1ccc2c(c1)C(=O)N([C@@H](C)CO)C[C@H](C)[C@@H](CN(C)Cc1ccc(C(=O)Nc3ccccc3N)cc1)O2	none (no result: STK33 inh)
C[C@H](CO)N1C[C@H](C)[C@@H](CN(C)C(=O)Nc2ccc(C(F)(F)F)cc2)Oc2ccc(NC(=O)Nc3ccc4c(c3)OCO4)cc2C1=O	none
Cc1ccc(Nc2nc(Oc3ccc(OCc4ccccc4)nn3)nc(N(C)C)n2)cc1	none (no result: PD-1 reversal)
C[C@H]1CN([C@@H](C)CO)C(=O)c2cccc(NC(=O)Nc3ccc(F)cc3)c2O[C@@H]1CN(C)Cc1ccc(Cl)c(Cl)c1	NOMO-1 viab 109 (no result: STK33 inh, PD-1 reversal)
COc1ccc(Nc2ncnc3c2nnn3Cc2ccccc2Cl)c(OC)c1	none (no result: STK33 inh)
COc1ccc(NC(=O)Nc2ccc3c(c2)C(=O)N([C@H](C)CO)C[C@H](C)[C@H](CN(C)Cc2ccc(Cl)c(Cl)c2)OCCCC[C@@H](C)O3)cc1	NOMO-1 viab 97.8
CC(C)NC(=O)Nc1ccc2c(c1)C(=O)N([C@H](C)CO)C[C@@H](C)[C@@H](CN(C)Cc1ccc(C(=O)Nc3ccccc3N)cc1)O2	none (no result: STK33 inh)
Cc1ccc(S(=O)(=O)Nc2ccc3c(c2)C(=O)N([C@H](C)CO)C[C@H](C)[C@@H](CN(C)Cc2ccc(Oc4ccccc4)cc2)O3)cc1	none (no result: STK33 inh)
COc1ccc(NC(=O)Nc2cccc3c2O[C@@H](CN(C)Cc2ccc(Cl)c(Cl)c2)[C@H](C)CN([C@@H](C)CO)C3=O)cc1	NOMO-1 viab 111 (no result: STK33 inh)
Cc1ccc2nc(-c3cccc(Br)c3)cc(C(=O)NCc3cccnc3)c2c1	none
Cc1cccc(OCC(=O)Nc2ccccc2C(=O)NC(C)(C)C)c1	none
C[C@@H]1CN([C@@H](C)CO)C(=O)c2cccc(NC(=O)Nc3ccc(C(F)(F)F)cc3)c2O[C@@H]1CN(C)C(=O)Nc1cccc2ccccc12	none (no result: STK33 inh)
C[C@@H]1CN([C@@H](C)CO)C(=O)c2cccc(NC(=O)Nc3ccccc3)c2O[C@@H]1CN(C)Cc1ccc(C(=O)Nc2ccccc2N)cc1	NOMO-1 viab 140 (no result: STK33 inh)
C/C1=C/C[C@]2(C)C(=O)C(=O)C([C@H](C)CO)[C@H]2C/C=C(/C)[C@@H](O)CC/C(C)=C\CC1 (stereo partly specified)	none
COC(=O)c1ccccc1NC(=O)COc1ccc2c(C)cc(=O)oc2c1	none (no result: PD-1 reversal)
COc1ccc(CN(C)C[C@H]2Oc3ccc(NC(=O)Nc4ccc(C(F)(F)F)cc4)cc3C(=O)N([C@@H](C)CO)C[C@@H]2C)cc1	NOMO-1 viab 113 (no result: STK33 inh)
Cc1c2cc(-c3cccs3)sc2nc2c(O)cc(=O)[nH]c12	none (no result: STK33 inh)
COC(=O)c1ccccc1NC(=O)C(C)N(c1ccc(Cl)cc1)S(C)(=O)=O (stereo unspecified)	none
C[C@@H]1CCCCO[C@@H](CN(C)CC2CCCCC2)[C@@H](C)CN([C@H](C)CO)C(=O)c2cc(NC(=O)Nc3ccc(C(F)(F)F)cc3)ccc2O1	NOMO-1 viab 117
N#Cc1sc2nc(-c3ccncc3)ccc2c1N	none (no result: STK33 inh)
C[C@@H]1CN([C@H](C)CO)C(=O)Cc2cc(NC(=O)Nc3ccc(F)cc3)ccc2O[C@@H]1CN(C)Cc1ccccc1	none
COC(=O)/C=C/c1ccc(OC)c(/C=C/C(C)(C)O)c1	none
Cc1ccc(S(=O)(=O)Nc2cccc3c2O[C@H](CN(C)Cc2ccc(C(=O)Nc4ccccc4N)cc2)[C@@H](C)CN([C@@H](C)CO)C3=O)cc1	NOMO-1 viab 121 (no result: STK33 inh)
C[C@@H]1CN([C@H](C)CO)C(=O)c2cccc(NC(=O)Nc3ccc(F)cc3)c2O[C@H]1CN(C)CC1CCCCC1	NOMO-1 viab 113 (no result: STK33 inh)
CCc1cccc(C)c1NC(=O)CSc1nc2sc3c(c2c(=O)n1C)CCC(C)C3 (stereo unspecified)	NOMO-1 viab 95.1 (no result: PD-1 reversal)
Cc1sc2nc(SCC(=O)Nc3c(F)cc(F)cc3Br)n(C)c(=O)c2c1C	none
O=C(CC1(O)C(=O)N(Cc2ccccc2)c2ccc(Br)cc21)c1ccc2c(c1)OCCO2 (stereo unspecified)	none
COc1ccc2c(c1)C(O)(CC(=O)c1ccc3ccccc3c1)C(=O)N2 (stereo unspecified)	none
NNC(=O)CC12CC3CC(CC(C3)C1)C2	none (no result: STK33 inh)
CC(=O)NCCc1nc2cc([N+](=O)[O-])ccc2n1C	none
COc1ccc(S(=O)(=O)Nc2ccc3c(c2)C(=O)N([C@H](C)CO)C[C@H](C)[C@H](CN(C)S(=O)(=O)c2ccc(Cl)cc2)OCCCC[C@@H](C)O3)cc1	NOMO-1 viab 107
Cc1ccc(C(C)C)c(OCC(=O)Nc2ccc(C)cc2[N+](=O)[O-])c1	none
CC(C)(C)c1ccc(C(=O)Nc2ccc(NC(=O)c3ccccc3F)cc2)cc1	NOMO-1 viab 125 (no result: STK33 inh)
Cc1sc(NC(=O)Cn2nc(C(F)(F)F)cc2C)c(C(N)=O)c1C	NOMO-1 viab 118 (no result: STK33 inh)
C[C@H](CO)N1C[C@H](C)[C@H](CN(C)S(=O)(=O)c2ccc(Cl)cc2)Oc2ccc(NC(=O)Nc3ccc(F)cc3)cc2CC1=O	NOMO-1 viab 125
CC1CC(=O)C2=C(C1)C1OC1C1(O)C2C(=O)c2cccc(O)c2C1O (stereo unspecified)	none (no result: NOMO-1 viab, PD-1 reversal)
COC(=O)c1ccc(CSc2nc(-c3cccs3)cc(C(F)(F)F)n2)cc1	none (no result: STK33 inh)
CC(=O)O[C@@H]1[C@@H](O)[C@H](C)O[C@@H](Oc2c(-c3ccc(O)cc3)oc3cc(O[C@@H]4O[C@@H](C)[C@H](O)[C@@H](O)[C@H]4O)cc(O)c3c2=O)[C@@H]1O	none
C[C@@H]1CN([C@@H](C)CO)C(=O)c2cccc(NC(=O)c3nc4ccccc4s3)c2O[C@@H]1CN(C)Cc1ccc(C(=O)Nc2ccccc2N)cc1	NOMO-1 viab 127 (no result: STK33 inh)
Cc1ccc(/C(C#N)=C/c2ccc(N(C)C)cc2)cc1	NOMO-1 viab 116 (no result: STK33 inh)
O=C(CC1(O)C(=O)N(Cc2ccc(Cl)cc2)c2ccccc21)c1cc2ccccc2oc1=O (stereo unspecified)	NOMO-1 viab 120
C[C@H](CO)N1C[C@H](C)[C@@H](CN(C)Cc2ccc(-c3ccccc3)cc2)Oc2ccc(NS(=O)(=O)c3ccccc3)cc2C1=O	none
C[C@@H]1CN([C@@H](C)CO)C(=O)c2cc(NC(=O)Nc3ccc(F)cc3)ccc2O[C@H]1CN(C)Cc1ccc2c(c1)OCO2	none (no result: STK33 inh)
CC1(C)CC(=O)C2=C(C1)OC(N)=C(C#N)C21C(=O)N(CO)c2ccccc21 (stereo unspecified)	none (no result: STK33 inh)
C[C@@H]1CN([C@H](C)CO)C(=O)Cc2cc(NS(=O)(=O)c3ccccc3)ccc2O[C@H]1CN(C)CC1CCCCC1	none
O=C(NCCCN1CCOCC1)c1cc2cc([N+](=O)[O-])ccc2oc1=O	none (no result: PD-1 reversal)
COc1cc(NC(=S)NC(=O)C(C)Oc2ccc(Cl)cc2Cl)c(OC)cc1Cl (stereo unspecified)	none
COC(=O)c1cc(O)cc(OC)c1Oc1c(Cl)c(C)c(Cl)c(O)c1C(=O)O	none
Cc1cc(C)cc(NC(=O)CN(c2ccc(Cl)cc2Cl)S(C)(=O)=O)c1	none
Cc1ccc(S(=O)(=O)Nc2cccc3c2O[C@H](CN(C)Cc2ccc(C(=O)Nc4ccccc4N)cc2)[C@H](C)CN([C@H](C)CO)C3=O)cc1	NOMO-1 viab 129 (no result: STK33 inh)
COc1ccc(OC)c(S(=O)(=O)N(C)CC(=O)Nc2ccccc2F)c1	none
